This is part of a sample that, as a whole, favours compounds with a hit. Of some 83,000 tested, about 20% had one in any assay.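 Testing used 96-well plates and a 48-hour single-concentration exposure. Example: -40 means 40% of the starting cells died.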 A number with no mark means an inactive call. Active and inactive are the calls of the source. The calls were made as follows: active = growth percent below 10; inactive = the rest.

This assay concerns HL-60(TB) leukemia. Kind of assay: NCI-60 one-dose screen, 48 h (100 = growth as untreated, 0 = no growth, -100 = all killed). The following applies: 10 µM unless noted.
`O=C1NN(c2ccccc2)C(c2cccnc2)=N/C1=C\c1cccnc1`: the growth is 104%.

Regarding `CCOc1ccc(NC(=O)Nc2cc(C(C)C)ccc2C)cc1`, the growth was 95.2%.

`Nc1c(Cl)cc(N=Nc2ccccc2)cc1Cl`: the growth was 97.4%.

Take `Cc1c2cnccc2c(C)c2c1c1cc(O)ccc1n2C(C)C`: the growth is 0.765% (active).

In the case of `Fc1ccc(NC(c2ccc(F)cc2)C2CCN(CCCCc3ccccc3)CC2)cc1` (stereo not drawn), the growth was 10.8%.

Take `COc1cc([C@H](C)c2ccc3ccccc3c2)cc(OC)c1OC`: the growth is -5.85% (active).

Take `CCC(C)(C)C(=O)O[C@H]1C[C@@H](C)C=C2C=C[C@H](C)[C@H](CC[C@@H]3CC=CC(=O)O3)[C@H]21`: the growth is 5.76% (active).

As to `CCc1ccccc1-n1[nH]c(C)c(C=N)c1=O`, the growth is 98.3%.

As to `COc1cccc(C2CC(=O)Nc3c2c(C)nn3-c2nc3ccccc3[nH]2)c1OC` (stereo not drawn), the growth is 18.9%.

Regarding `COc1cc2c3c(c4c5ccccc5[nH]c4c2c(OC)c1OC)C(=O)N(CCN1CCCCC1)C3=O`, the growth is 63%.

Turning to `O=C1C(Nc2ccc(Br)cc2)=C(I)C(=O)c2ncccc21`, the growth was -43.2% (active).

On to `COc1ccccc1CNCCCCCCCCCCCCN1C(=O)c2ccc3c4c(ccc(c24)C1=O)C(=O)N(CCCCCCCCCCCCNCc1ccccc1OC)C3=O`, for which the growth is 85.8%.

For the compound `COC(=O)C1(C)CCC[C@]2(C)[C@H]3C[C@H]4C(C(C)C)=C[C@]3(CC[C@@H]12)[C@H]1[C@@H]4[C@@H](OCC#CCN2CCOCC2)CC[C@@H]1OCC#CCN1CCOCC1` (stereo partly drawn), the growth was 88.7%.

For the origin of these results see PubChem BioAssay (NCI).
